For 72 molecules, cytotoxicity call results are on record in the antibiotic and cytotoxicity screens of Wong et al. (2023).

SMILES strings stand for the structures. Out of some 39,000 compounds screened, about 3,300 (8.5%) were called active. The sample as a whole holds a higher share of actives than the screen did.

The experiment relates to HepG2. The experiment is described as follows: cytotoxicity call (relative viability < 0.9). Conditions: 10 µM.
Consider `COc1ccc(NC(=O)Nc2ccc3c(c2)C(=O)N([C@@H](C)CO)C[C@H](C)[C@H](CN(C)CC2CCCCC2)OCCCC[C@H](C)O3)cc1`, for which the cytotoxicity call was “active”.
Regarding `CC[C@@H](C)CCCCC(=O)N[C@@H](CCN)C(=O)N[C@H](C(=O)N[C@@H](CCN)C(=O)N[C@H]1CCNC(=O)[C@H]([C@@H](C)O)NC(=O)[C@H](CCN)NC(=O)[C@H](CCN)NC(=O)[C@H](CC(C)C)NC(=O)[C@@H](Cc2ccccc2)NC(=O)[C@@H](CCN)NC1=O)[C@@H](C)O`, the cytotoxicity call is “inactive”.
As to `Cc1noc(C)c1S(=O)(=O)Nc1ccc2c(c1)C(=O)N([C@H](C)CO)C[C@@H](C)[C@@H](CN(C)Cc1ccccc1)OCCCC[C@@H](C)O2`, the cytotoxicity call was “inactive”.
Regarding `C[C@@H]1CCCCO[C@@H](CN(C)C(=O)c2ccccc2)[C@H](C)CN([C@H](C)CO)C(=O)c2cc(NC(=O)Nc3ccccc3)ccc2O1`, the cytotoxicity call is “inactive”.
With `C[C@@H]1CCCCO[C@@H](CN(C)S(C)(=O)=O)[C@H](C)CN([C@@H](C)CO)C(=O)c2cc(NS(C)(=O)=O)ccc2O1`, the cytotoxicity call is “inactive”.
For the molecule `Cc1ccc(S(=O)(=O)N(C)C[C@@H]2OCCCC[C@H](C)Oc3ccc(NC(=O)Nc4ccc(F)cc4)cc3C(=O)N([C@H](C)CO)C[C@@H]2C)cc1`, the cytotoxicity call is “inactive”.
For the molecule `COc1ccc([Si](C)(C)[C@H]2[C@H](CCO)O[C@@]3(C(=O)N(Cc4ccc(N5C(=O)COc6ccccc65)cc4)c4ccccc43)[C@@H]2C)cc1`, the cytotoxicity call was “active”.
For the molecule `CCCN(C)C[C@H]1OCCCC[C@H](C)Oc2ccc(NS(=O)(=O)c3ccc(Cl)cc3)cc2C(=O)N([C@@H](C)CO)C[C@H]1C`, the cytotoxicity call was “inactive”.
For `C[C@@H]1CCCCO[C@H](CN(C)Cc2ccc(C(F)(F)F)cc2)[C@@H](C)CN([C@H](C)CO)C(=O)c2cc(NC(=O)Cc3ccccc3)ccc2O1`, the cytotoxicity call is “inactive”.
For `Cc1ccc(S(=O)(=O)N(C)C[C@H]2Oc3ccc(NC(=O)Nc4ccc(C(F)(F)F)cc4)cc3C(=O)N([C@@H](C)CO)C[C@H]2C)cc1` the value was “active”; for `OC[C@H]1O[C@@H](n2cnc3c(NC4CCCC4)ncnc32)[C@H](O)[C@@H]1O`, “inactive”; for `C[C@@H]1CCCCO[C@@H](CN(C)C(=O)CCC(F)(F)F)[C@@H](C)CN([C@H](C)CO)C(=O)c2cc(NS(=O)(=O)c3cccs3)ccc2O1`, “inactive”.
On to `COCC#Cc1ccc2c(c1)O[C@H](CN(C)C(=O)Nc1ccccc1F)[C@H](C)CN([C@H](C)CO)S2(=O)=O`, for which the cytotoxicity call was “inactive”.
Turning to `C[C@H](NC(=O)N(C)C[C@H]1OCc2ccccc2-c2c(n(C)c3ccccc23)C(=O)N([C@@H](C)CO)C[C@@H]1C)c1ccccc1`, the cytotoxicity call is “inactive”.
Regarding `C[C@@H]1CN([C@H](C)CO)C(=O)c2cc(NC(=O)Cc3ccccc3)ccc2O[C@@H]1CN(C)Cc1ccc(C(=O)Nc2ccccc2N)cc1`, the cytotoxicity call was “inactive”.
Take `C[C@H](CO)N1C[C@H](C)[C@@H](CN(C)S(=O)(=O)c2ccccc2)Oc2c(NC(=O)C3CC3)cccc2C1=O`: the cytotoxicity call is “inactive”.
`Cc1ccc(S(=O)(=O)Nc2ccc3c(c2)C(=O)N([C@@H](C)CO)C[C@H](C)[C@@H](CN(C)C(=O)Cc2ccccc2)OCCCC[C@@H](C)O3)cc1`: the cytotoxicity call was “active”.
For `O=C(CN1C(=O)COCC1=O)N1CCOCC1` the value was “inactive”; for `C[C@H]1CN([C@@H](C)CO)C(=O)c2cccc(NC(=O)C3CC3)c2O[C@H]1CN(C)Cc1ccc(-c2ccccc2)cc1`, “inactive”; for `COc1ccc(NC(=O)N(C)C[C@@H]2OCCCC[C@@H](C)Oc3ccc(NC(=O)c4ccccc4)cc3C(=O)N([C@@H](C)CO)C[C@@H]2C)cc1`, “inactive”.
`C[C@@H]1CN([C@@H](C)CO)C(=O)c2cc(NC(=O)Nc3ccc4c(c3)OCO4)ccc2O[C@H]1CN(C)Cc1ccc(C(F)(F)F)cc1`: the cytotoxicity call is “inactive”.
For the molecule `C[C@@H]1CN([C@H](C)CO)C(=O)c2cc(C#Cc3ccccc3)cnc2O[C@@H]1CN(C)C(=O)CCN1CCCCC1`, the cytotoxicity call was “inactive”.
Consider `COc1ccc(CCC(=O)c2c(O)cc(O[C@@H]3O[C@H](CO)[C@@H](O)[C@H](O)[C@H]3O[C@@H]3O[C@@H](C)[C@H](O)[C@@H](O)[C@H]3O)cc2O)cc1O`, for which the cytotoxicity call was “inactive”.
`C[C@@H]1CCCCO[C@H](CN(C)C(=O)Nc2cccc3ccccc23)[C@H](C)CN([C@H](C)CO)C(=O)c2cc(NS(=O)(=O)c3ccc(Cl)cc3)ccc2O1`: the cytotoxicity call was “active”.
For the molecule `Cc1c(C)n2c3c(=O)[nH]c(=O)n(C)c3nc2n1C`, the cytotoxicity call was “inactive”.
Consider `Cc1cc(C(=O)Nc2cccc3c2O[C@H](CN(C)Cc2ccc(Oc4ccccc4)cc2)[C@@H](C)CN([C@H](C)CO)C3=O)n(C)n1`, for which the cytotoxicity call was “active”.
Take `CC(C)NC(=O)Nc1ccc2c(c1)C(=O)N([C@H](C)CO)C[C@@H](C)[C@@H](CN(C)S(=O)(=O)c1ccccc1)O2`: the cytotoxicity call was “inactive”.
With `C[C@@H]1CN([C@H](C)CO)S(=O)(=O)c2ccc(C#Cc3ccc(F)cc3)cc2O[C@@H]1CN(C)S(C)(=O)=O`, the cytotoxicity call is “inactive”.
In the case of `COc1ccc(NC(=O)Nc2cccc3c2O[C@H](CN(C)Cc2ccc(-c4ccccc4)cc2)[C@@H](C)CN([C@H](C)CO)C3=O)cc1`, the cytotoxicity call was “inactive”.
For `C[C@@H]1CN([C@@H](C)CO)C(=O)c2cc(NC(=O)CCC(F)(F)F)ccc2O[C@@H](C)CCCCO[C@H]1CN(C)S(=O)(=O)c1ccc(Cl)cc1` the value was “inactive”; for `C[C@@H]1CN([C@@H](C)CO)C(=O)c2cc(NS(=O)(=O)c3cccs3)ccc2O[C@H]1CN(C)S(=O)(=O)c1ccc(F)cc1`, “inactive”; for `O=C(C[C@@H]1CC[C@@H]2[C@H](COC[C@H](O)CN2S(=O)(=O)c2ccc(F)cc2)O1)NCc1ccc(Cl)c(Cl)c1`, “inactive”.
On to `C[C@@H]1CN([C@H](C)CO)C(=O)c2cc(NC(=O)Nc3ccc(F)cc3)ccc2O[C@@H](C)CCCCO[C@@H]1CN(C)Cc1ccc(C(F)(F)F)cc1`, for which the cytotoxicity call is “inactive”.
Consider `COc1ccc(CN(C)C[C@@H]2Oc3ccc(NS(=O)(=O)c4c(C)noc4C)cc3CC(=O)N([C@H](C)CO)C[C@@H]2C)cc1`, for which the cytotoxicity call was “inactive”.
Regarding `O=C(C[C@@H]1CC[C@H]2[C@@H](COC[C@H](O)CN2C(=O)Nc2cccc(Cl)c2)O1)NCCCN1CCOCC1`, the cytotoxicity call is “inactive”.
`Cc1ccc(S(=O)(=O)N(C)C[C@H]2OCCCC[C@@H](C)Oc3ccc(NC(=O)C4CCCCC4)cc3C(=O)N([C@@H](C)CO)C[C@H]2C)cc1`: the cytotoxicity call is “inactive”.
`O=C(C[C@H]1CC[C@H]2[C@@H](COC[C@H](O)CN2S(=O)(=O)c2ccc(F)cc2)O1)N[C@@H]1CCN(Cc2ccccc2)C1`: the cytotoxicity call was “inactive”.
For the molecule `C[C@H](CO)N1C[C@H](C)[C@H](CN(C)S(=O)(=O)c2ccc(F)cc2)Oc2ccc(NC(=O)Nc3ccc(C(F)(F)F)cc3)cc2C1=O`, the cytotoxicity call is “inactive”.
With `C[C@H](CO)N1C[C@H](C)[C@H](CN(C)Cc2ccncc2)Oc2c(NS(=O)(=O)c3cccs3)cccc2C1=O`, the cytotoxicity call was “inactive”.
In the case of `C[C@H]1CN([C@@H](C)CO)C(=O)c2cccc(NS(=O)(=O)c3ccc(Cl)cc3)c2O[C@@H]1CN(C)Cc1ccc(Oc2ccccc2)cc1`, the cytotoxicity call is “active”.
As to `C[C@@H]1CN([C@@H](C)CO)C(=O)c2cc(NS(=O)(=O)c3ccc(F)cc3)ccc2O[C@@H](C)CCCCO[C@@H]1CN(C)CC1CCCCC1`, the cytotoxicity call is “inactive”.
Take `Cc1noc(C)c1S(=O)(=O)Nc1cccc2c1O[C@H](CN(C)C(=O)Nc1ccc3c(c1)OCO3)[C@H](C)CN([C@@H](C)CO)C2=O`: the cytotoxicity call is “inactive”.
Regarding `C[C@@H]1CCCCO[C@@H](CN(C)Cc2ccccc2)[C@@H](C)CN([C@H](C)CO)C(=O)c2cc(NC(=O)Nc3ccccc3)ccc2O1`, the cytotoxicity call is “inactive”.
Turning to `C[C@H]1CCCCO[C@H](CN(C)S(=O)(=O)c2ccc(F)cc2)[C@@H](C)CN([C@@H](C)CO)C(=O)c2cc(NS(=O)(=O)c3ccc(Cl)cc3)ccc2O1`, the cytotoxicity call is “active”.
As for `C[C@@H]1CCCCO[C@H](CN(C)S(=O)(=O)c2ccc(Cl)cc2)[C@@H](C)CN([C@H](C)CO)C(=O)c2cc(NC(=O)Nc3ccc(F)cc3)ccc2O1`, the cytotoxicity call was “inactive”.
As for `C[C@H]1CN([C@@H](C)CO)C(=O)c2cccc(NC(=O)C3CC3)c2O[C@H]1CN(C)S(=O)(=O)c1cn(C)cn1`, the cytotoxicity call was “inactive”.
For `O=C1C[C@@](C(=O)NCc2ccccc2)(c2ccc([N+](=O)[O-])cc2)[C@@H](c2ccc(CO)cc2)N1CC12CC3CC(CC(C3)C1)C2`, the cytotoxicity call was “inactive”.
`C[C@H]1CN([C@@H](C)CO)S(=O)(=O)c2ccc(-c3cccc(F)c3)cc2O[C@H]1CN(C)S(C)(=O)=O`: the cytotoxicity call is “inactive”.
For `C[C@H]1CN([C@@H](C)CO)C(=O)CCCn2nncc2CO[C@H]1CN(C)S(=O)(=O)c1ccc(Oc2ccccc2)nc1`, the cytotoxicity call is “inactive”.
For `C[C@H](CO)N1C[C@H](C)[C@@H](CN(C)Cc2ccc(-c3ccccc3)cc2)Oc2ccc(NS(=O)(=O)c3ccc(Cl)cc3)cc2C1=O` the value was “active”.
For `CCS(=O)(=O)Nc1ccc2c(c1)C(=O)N(C)C[C@@H](OC)[C@H](C)CN(Cc1cccnc1)[C@H](C)CO2`, the cytotoxicity call is “inactive”.
For `C[C@@H]1CCCCO[C@H](CN(C)C(=O)Nc2cccc3ccccc23)[C@H](C)CN([C@H](C)CO)C(=O)c2cc(NS(=O)(=O)c3ccccc3)ccc2O1`, the cytotoxicity call is “active”.
Consider `C[C@@H]1CN([C@H](C)CO)C(=O)c2cc(NC(=O)C3CCCCC3)ccc2O[C@@H](C)CCCCO[C@H]1CN(C)C(=O)c1ccncc1`, for which the cytotoxicity call is “inactive”.
For `COc1ccc(S(=O)(=O)Nc2ccc3c(c2)CC(=O)N([C@@H](C)CO)C[C@H](C)[C@H](CN(C)Cc2ccc(-c4ccccc4)cc2)O3)cc1`, the cytotoxicity call is “active”.
For `C[C@@H]1CCCCO[C@@H](CN(C)Cc2ccc(Cl)c(Cl)c2)[C@H](C)CN([C@@H](C)CO)C(=O)c2cc(NC(=O)Nc3ccc(F)cc3)ccc2O1`, the cytotoxicity call is “inactive”.
With `CC(C)NC(=O)N(C)C[C@@H]1Oc2ccc(NC(=O)c3ccncc3)cc2CC(=O)N([C@@H](C)CO)C[C@H]1C` the entry was “inactive”; with `C=CC(=O)Nc1ccccc1[C@@H](CCc1ccc(OC)c(OC)c1)OC(=O)[C@@H]1CCCCN1C(=O)C(=O)C(C)(C)CC`, “inactive”; with `CCNC(=O)C[C@H]1C=C[C@@H](NC(=O)C2CCOCC2)[C@H](CO)O1`, “inactive”.
As to `O=S1(=O)CC=CC1`, the cytotoxicity call is “inactive”.
Consider `C[C@@H]1CN([C@H](C)CO)S(=O)(=O)c2ccc(/C=C/c3ccccc3)cc2O[C@H]1CN(C)C(=O)Nc1cc(F)ccc1F`, for which the cytotoxicity call was “inactive”.
In the case of `Cc1ccc(S(=O)(=O)Nc2ccc3c(c2)C(=O)N([C@@H](C)CO)C[C@@H](C)[C@H](CN(C)Cc2ccc(Oc4ccccc4)cc2)O3)cc1`, the cytotoxicity call is “inactive”.
Turning to `C[C@H](CO)N1C[C@H](C)[C@H](CN(C)Cc2ccc(C(F)(F)F)cc2)Oc2c(NC(=O)c3ccc(-c4nccs4)cc3)cccc2C1=O`, the cytotoxicity call is “inactive”.
For `CCS(=O)(=O)NCC[C@H]1CC[C@H](NC(=O)Cc2ccccn2)[C@@H](CO)O1`, the cytotoxicity call was “inactive”.
Regarding `C[C@@H]1CN([C@H](C)CO)C(=O)c2cc(NC(=O)Nc3cccc4ccccc34)ccc2O[C@@H](C)CCCCO[C@@H]1CN(C)CC1CCCCC1`, the cytotoxicity call was “active”.
Turning to `C[C@@H]1CCCCO[C@@H](CN(C)C)[C@@H](C)CN([C@H](C)CO)C(=O)c2cc(NC(=O)Nc3ccc(C(F)(F)F)cc3)ccc2O1`, the cytotoxicity call was “active”.
`COc1ccc(S(=O)(=O)N(C)C[C@@H]2Oc3ccc(NC(=O)Nc4c(C)noc4C)cc3CC(=O)N([C@H](C)CO)C[C@@H]2C)cc1`: the cytotoxicity call is “inactive”.
In the case of `Cc1noc(C)c1S(=O)(=O)Nc1ccc2c(c1)CC(=O)N([C@H](C)CO)C[C@H](C)[C@H](CN(C)Cc1ccc(Oc3ccccc3)cc1)O2`, the cytotoxicity call is “inactive”.
`COc1cc2c(cc1OC)CN(CCc1ccc(-n3nnc(-c4cc(OC)c(OC)cc4NC(=O)c4cc(=O)c5ccccc5o4)n3)cc1)CC2`: the cytotoxicity call was “inactive”.
For the molecule `C[C@@H]1CCCCO[C@H](CN(C)Cc2ccc(C(F)(F)F)cc2)[C@@H](C)CN([C@@H](C)CO)C(=O)c2cc(NC(=O)NC3CCCCC3)ccc2O1`, the cytotoxicity call is “active”.
For `COC(=O)c1c[nH]c(=S)n1C` the value was “inactive”; for `CCOC(=O)C(=O)N(C)CC(OC)OC`, “inactive”.
As for `C[C@@H]1CN([C@H](C)CO)C(=O)c2cc(NC(=O)c3ccncc3)ccc2O[C@@H](C)CCCCO[C@H]1CN(C)C(=O)Nc1cccc2ccccc12`, the cytotoxicity call is “inactive”.
